# Measurements published in the supplement of paper PMC11732987, “Enantioselective OTUD7B fragment discovery through chemoproteomics screening and high-throughput optimisation” (Communications Chemistry, 2025).
# A number with no mark means an inactive call.
# Legend:
# Assay in all cases: log2 ratio of Biotin-Ahx-Ub-VS probe labelling (fragment/DMSO); higher = less target engagement (more negative = stronger competition), active = hit call of the paper (q ≤ 0.05, log2 ratio ≤ -1)
# Settings in all cases: compound concentration: 200 uM; treatment time: 3 h
# USP16 = USP16 (UniProt Q9Y5T5)
# In short: (§1)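 Labelled DUBs were enriched with NeutrAvidin, digested with LysC and trypsin, and run by diaPASEF LC-MS/MS. The labelling used Biotin-Ahx-Ub-VS at 0.5 µM final for 1 h on HEK293T lysate (495 µg per sample) previously treated in triplicate with fragment at 200 µM or vehicle for 3 h. Values are average log2 fragment/vehicle ratios by unpaired t-test on global-median-normalised Spectronaut quantities of proteins with ≥2 unique peptides.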
# USP19 = molecular target: T1, USP19 (UniProt O94966)
# T1 sequence (whole entry): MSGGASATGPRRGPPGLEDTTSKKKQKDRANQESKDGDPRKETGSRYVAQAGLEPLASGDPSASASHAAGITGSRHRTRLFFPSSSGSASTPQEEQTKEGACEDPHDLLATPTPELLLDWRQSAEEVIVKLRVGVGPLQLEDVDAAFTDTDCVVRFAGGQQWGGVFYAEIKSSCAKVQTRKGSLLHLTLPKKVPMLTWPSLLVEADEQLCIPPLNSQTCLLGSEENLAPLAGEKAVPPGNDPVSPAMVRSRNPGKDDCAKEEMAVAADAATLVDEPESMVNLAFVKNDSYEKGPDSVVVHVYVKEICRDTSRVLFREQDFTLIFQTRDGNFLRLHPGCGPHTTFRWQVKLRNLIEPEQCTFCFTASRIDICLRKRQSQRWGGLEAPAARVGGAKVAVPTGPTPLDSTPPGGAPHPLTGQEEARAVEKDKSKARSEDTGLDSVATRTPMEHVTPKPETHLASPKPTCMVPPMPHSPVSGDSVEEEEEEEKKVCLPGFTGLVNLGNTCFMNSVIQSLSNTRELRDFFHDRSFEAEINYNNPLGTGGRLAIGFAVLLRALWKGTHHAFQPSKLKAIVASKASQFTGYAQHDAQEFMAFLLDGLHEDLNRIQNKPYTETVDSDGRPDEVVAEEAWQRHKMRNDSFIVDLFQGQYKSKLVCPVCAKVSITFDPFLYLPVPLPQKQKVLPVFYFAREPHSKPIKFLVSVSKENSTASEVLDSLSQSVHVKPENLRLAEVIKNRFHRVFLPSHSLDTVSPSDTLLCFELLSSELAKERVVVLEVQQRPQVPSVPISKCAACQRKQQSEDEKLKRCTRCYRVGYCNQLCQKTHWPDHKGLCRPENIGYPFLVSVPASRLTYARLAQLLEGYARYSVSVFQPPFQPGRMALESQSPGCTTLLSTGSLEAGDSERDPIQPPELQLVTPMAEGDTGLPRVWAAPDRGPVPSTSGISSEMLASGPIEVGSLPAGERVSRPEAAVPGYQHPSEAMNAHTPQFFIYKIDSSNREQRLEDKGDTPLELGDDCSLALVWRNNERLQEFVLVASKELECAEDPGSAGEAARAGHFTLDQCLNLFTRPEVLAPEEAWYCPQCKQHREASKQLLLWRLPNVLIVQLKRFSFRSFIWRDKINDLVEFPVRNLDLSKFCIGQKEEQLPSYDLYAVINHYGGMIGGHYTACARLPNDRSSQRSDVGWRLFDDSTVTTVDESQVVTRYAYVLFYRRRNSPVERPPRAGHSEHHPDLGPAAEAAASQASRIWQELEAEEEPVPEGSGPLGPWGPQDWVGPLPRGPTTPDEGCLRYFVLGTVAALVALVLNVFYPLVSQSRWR
# In short: as §1
# USP24 = USP24 (UniProt Q9UPU5)
# In short: as §1
# USP25 = molecular target: T2, USP25 (UniProt Q9UHP3)
# T2 sequence (whole entry): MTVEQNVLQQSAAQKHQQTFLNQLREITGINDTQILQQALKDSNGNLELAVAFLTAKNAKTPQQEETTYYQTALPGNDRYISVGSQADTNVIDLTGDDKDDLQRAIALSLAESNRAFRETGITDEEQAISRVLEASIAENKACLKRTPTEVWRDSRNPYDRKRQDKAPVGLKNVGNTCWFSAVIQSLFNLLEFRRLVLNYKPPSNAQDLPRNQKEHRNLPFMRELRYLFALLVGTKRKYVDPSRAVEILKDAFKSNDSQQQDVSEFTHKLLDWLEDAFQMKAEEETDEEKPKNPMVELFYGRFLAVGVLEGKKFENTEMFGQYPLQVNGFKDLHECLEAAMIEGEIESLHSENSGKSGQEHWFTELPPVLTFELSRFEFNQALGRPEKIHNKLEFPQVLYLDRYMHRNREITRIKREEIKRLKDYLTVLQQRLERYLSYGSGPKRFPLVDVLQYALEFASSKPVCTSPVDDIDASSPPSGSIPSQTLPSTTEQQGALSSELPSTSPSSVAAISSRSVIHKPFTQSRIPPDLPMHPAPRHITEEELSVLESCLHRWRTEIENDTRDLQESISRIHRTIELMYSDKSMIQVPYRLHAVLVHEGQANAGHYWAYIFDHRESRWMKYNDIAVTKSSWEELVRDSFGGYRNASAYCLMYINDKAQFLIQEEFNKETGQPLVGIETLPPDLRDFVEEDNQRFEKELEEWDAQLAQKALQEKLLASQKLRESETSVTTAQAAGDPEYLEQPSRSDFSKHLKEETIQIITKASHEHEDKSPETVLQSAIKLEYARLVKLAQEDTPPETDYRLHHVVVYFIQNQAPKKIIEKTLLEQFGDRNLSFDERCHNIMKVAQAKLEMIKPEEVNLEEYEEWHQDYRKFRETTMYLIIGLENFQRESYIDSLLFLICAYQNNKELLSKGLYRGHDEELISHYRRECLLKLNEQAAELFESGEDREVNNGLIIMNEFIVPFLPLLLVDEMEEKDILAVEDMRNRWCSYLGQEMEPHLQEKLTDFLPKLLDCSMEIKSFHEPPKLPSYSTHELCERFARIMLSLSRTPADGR
# In short: as §1
# USP28 = molecular target: T3, USP28 (UniProt Q96RU2)
# T3 sequence (whole entry): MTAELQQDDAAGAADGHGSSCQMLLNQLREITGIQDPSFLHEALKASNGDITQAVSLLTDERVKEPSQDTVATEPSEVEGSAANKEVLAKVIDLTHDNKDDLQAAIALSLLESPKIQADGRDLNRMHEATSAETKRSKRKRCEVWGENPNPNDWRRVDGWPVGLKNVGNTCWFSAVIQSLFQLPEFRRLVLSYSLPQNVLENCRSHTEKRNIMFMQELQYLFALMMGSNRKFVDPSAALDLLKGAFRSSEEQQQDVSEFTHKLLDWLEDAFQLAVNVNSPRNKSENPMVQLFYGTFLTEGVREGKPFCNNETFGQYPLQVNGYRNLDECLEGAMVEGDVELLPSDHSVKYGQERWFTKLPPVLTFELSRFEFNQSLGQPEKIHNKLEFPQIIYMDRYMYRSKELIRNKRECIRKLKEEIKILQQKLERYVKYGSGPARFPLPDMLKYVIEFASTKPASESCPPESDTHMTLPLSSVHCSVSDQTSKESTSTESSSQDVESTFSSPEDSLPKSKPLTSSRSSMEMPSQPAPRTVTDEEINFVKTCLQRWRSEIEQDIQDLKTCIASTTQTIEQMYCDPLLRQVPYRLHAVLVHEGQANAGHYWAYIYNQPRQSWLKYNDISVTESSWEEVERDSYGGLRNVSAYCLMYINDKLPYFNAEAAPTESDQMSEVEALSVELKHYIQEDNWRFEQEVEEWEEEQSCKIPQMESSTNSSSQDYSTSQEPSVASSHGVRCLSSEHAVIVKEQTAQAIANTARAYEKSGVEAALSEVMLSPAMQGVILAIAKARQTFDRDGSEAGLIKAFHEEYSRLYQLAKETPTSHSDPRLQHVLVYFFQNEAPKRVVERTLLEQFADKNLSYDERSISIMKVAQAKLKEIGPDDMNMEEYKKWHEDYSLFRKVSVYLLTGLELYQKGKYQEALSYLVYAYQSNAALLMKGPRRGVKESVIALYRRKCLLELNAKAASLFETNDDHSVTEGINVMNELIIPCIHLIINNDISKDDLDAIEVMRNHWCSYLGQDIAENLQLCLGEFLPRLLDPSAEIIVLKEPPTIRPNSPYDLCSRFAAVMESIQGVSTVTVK
# In short: as §1
# Sequence of USP16 (Q9Y5T5 whole entry, looked up, the tested form may be a part): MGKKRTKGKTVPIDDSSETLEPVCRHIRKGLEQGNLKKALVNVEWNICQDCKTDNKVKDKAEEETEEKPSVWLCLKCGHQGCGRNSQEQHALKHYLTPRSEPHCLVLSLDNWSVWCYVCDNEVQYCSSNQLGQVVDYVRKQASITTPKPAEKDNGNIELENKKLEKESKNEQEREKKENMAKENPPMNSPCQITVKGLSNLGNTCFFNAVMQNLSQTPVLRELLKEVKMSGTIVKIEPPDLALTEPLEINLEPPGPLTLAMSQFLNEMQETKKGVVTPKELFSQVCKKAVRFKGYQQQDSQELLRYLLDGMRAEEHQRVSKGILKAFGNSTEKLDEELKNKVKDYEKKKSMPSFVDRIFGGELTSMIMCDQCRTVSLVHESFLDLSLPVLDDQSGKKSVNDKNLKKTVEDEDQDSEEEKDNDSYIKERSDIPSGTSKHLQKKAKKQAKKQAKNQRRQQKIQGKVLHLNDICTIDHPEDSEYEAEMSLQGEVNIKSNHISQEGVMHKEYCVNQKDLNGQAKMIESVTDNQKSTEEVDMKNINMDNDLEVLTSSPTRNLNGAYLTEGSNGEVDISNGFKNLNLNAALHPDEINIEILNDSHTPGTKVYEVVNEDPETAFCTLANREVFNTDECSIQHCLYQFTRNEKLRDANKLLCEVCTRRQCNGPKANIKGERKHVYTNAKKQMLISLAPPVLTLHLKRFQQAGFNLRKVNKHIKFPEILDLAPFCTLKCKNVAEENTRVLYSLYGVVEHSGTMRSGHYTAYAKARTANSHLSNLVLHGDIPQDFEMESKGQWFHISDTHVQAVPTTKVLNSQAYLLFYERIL
# Sequence of USP24 (Q9UPU5 whole entry): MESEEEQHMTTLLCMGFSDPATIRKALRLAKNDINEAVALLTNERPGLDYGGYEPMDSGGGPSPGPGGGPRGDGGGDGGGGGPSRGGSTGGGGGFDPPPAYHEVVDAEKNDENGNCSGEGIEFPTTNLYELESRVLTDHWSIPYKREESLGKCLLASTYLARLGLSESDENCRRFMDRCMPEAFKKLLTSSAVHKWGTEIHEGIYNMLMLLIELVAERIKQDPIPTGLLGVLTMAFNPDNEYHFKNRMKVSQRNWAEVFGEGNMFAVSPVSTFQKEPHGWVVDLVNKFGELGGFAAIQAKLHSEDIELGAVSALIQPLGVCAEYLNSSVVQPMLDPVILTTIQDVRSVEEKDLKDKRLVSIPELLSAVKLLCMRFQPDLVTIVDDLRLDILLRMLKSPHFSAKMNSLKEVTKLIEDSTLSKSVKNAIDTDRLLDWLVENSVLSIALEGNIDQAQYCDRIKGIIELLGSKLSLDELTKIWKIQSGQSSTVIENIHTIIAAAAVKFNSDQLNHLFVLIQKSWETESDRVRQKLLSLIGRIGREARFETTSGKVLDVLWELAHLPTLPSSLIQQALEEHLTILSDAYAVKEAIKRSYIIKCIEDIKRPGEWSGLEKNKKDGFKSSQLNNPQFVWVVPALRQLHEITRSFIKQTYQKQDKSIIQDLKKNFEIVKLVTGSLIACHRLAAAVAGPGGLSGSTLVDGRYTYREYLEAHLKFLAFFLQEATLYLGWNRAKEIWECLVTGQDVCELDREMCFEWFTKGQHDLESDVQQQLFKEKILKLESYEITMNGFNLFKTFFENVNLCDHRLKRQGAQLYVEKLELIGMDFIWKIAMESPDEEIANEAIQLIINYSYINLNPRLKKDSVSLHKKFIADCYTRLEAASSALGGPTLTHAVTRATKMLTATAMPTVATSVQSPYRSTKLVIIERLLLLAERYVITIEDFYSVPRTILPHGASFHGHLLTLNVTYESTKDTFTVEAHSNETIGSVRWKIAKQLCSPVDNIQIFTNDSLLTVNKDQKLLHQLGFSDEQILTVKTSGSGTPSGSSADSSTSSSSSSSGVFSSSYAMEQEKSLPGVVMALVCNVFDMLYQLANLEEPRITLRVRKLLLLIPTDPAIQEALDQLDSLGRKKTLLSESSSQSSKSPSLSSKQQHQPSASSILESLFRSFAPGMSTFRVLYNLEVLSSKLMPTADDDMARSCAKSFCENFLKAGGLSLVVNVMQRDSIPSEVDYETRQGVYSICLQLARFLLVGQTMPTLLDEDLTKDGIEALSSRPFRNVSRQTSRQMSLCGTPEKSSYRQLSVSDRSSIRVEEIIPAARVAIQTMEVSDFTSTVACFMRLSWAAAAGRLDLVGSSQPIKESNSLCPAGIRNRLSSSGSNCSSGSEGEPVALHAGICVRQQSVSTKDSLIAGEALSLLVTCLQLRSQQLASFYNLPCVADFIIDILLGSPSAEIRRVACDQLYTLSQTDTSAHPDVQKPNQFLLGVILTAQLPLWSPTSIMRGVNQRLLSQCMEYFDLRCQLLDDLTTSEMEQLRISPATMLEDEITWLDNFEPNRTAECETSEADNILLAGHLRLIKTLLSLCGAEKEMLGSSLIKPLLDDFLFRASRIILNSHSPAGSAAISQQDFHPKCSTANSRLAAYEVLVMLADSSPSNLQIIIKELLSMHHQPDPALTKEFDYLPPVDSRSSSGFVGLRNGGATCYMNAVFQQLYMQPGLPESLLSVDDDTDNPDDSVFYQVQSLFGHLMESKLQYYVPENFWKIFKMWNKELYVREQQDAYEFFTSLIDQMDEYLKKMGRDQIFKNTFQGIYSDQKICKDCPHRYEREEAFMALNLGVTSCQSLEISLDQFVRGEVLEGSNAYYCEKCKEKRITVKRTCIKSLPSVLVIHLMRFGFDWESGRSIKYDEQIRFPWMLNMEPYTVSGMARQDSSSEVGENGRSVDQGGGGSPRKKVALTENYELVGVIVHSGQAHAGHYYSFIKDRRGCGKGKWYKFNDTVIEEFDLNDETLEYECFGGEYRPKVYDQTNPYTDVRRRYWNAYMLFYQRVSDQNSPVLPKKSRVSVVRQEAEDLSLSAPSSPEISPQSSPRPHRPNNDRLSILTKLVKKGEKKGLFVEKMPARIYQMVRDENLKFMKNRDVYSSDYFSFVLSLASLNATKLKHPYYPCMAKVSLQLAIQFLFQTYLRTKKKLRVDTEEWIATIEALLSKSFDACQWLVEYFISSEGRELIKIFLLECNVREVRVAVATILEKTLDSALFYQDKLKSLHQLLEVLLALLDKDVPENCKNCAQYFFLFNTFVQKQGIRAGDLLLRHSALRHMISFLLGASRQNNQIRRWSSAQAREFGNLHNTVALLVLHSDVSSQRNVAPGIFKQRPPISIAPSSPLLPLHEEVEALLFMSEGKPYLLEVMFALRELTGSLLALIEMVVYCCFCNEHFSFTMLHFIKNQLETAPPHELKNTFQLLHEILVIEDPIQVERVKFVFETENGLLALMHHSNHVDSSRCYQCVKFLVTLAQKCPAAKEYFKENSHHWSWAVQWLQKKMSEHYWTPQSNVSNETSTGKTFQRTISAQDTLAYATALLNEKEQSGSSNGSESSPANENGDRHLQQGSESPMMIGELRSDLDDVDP
compound,measurement,setting,value
N#Cc1ccccc1N1CCN(C(=O)CCl)CC1,log2 ratio of Biotin-Ahx-Ub-VS probe labelling,USP16,-0.37
same,log2 ratio of Biotin-Ahx-Ub-VS probe labelling,USP19,-0.813
same,log2 ratio of Biotin-Ahx-Ub-VS probe labelling,USP24,-1.15 (active)
same,log2 ratio of Biotin-Ahx-Ub-VS probe labelling,USP25,-0.657
same,log2 ratio of Biotin-Ahx-Ub-VS probe labelling,USP28,-1.05
